The inhibition is the drop in the measured response relative to a control, in per cent.

In all, about 340,000 compounds went through this assay and about 2,500 (0.74%) were called active.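 How the source made its calls: active means inhibition above about 55% (limit read from the data); inactive means the rest.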 The sample as a whole holds a higher share of actives than the screen did.

A short description of this test: Gli-Sufu pathway antagonists, primary screen, luciferase luminescence, Sufu-KO-LIGHT cells, uHTS (AID 588413).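 Further: 0% = DMSO-treated cells and 100% = wells with medium but no cells.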 The note with it: Sufu-KO-LIGHT fibroblasts, Gli luciferase reporter luminescence; at 5 µM; active compounds read high. In general terms: A reporter such as luciferase makes a cellular process visible.
Consider `O=C(COC(=O)c1ccc(O)cc1O)c1ccc2c(c1)OCCO2`, for which the inhibition was -30.6% (inactive).

As to `Cc1ccsc1C(=O)OCC(=O)Nc1cccc(F)c1`, the inhibition is -43.7% (inactive). Under `O=C(/C=C/c1ccc([N+](=O)[O-])o1)NNC(=O)c1ccc(F)cc1` stands 67.6% (active); under `O=C(NCC(=O)N1CCCCCCC1)c1ccccc1Cl`, -20.5% (inactive); under `COc1ccc(NC(=O)/C(N=Nc2cccc(S(=O)(=O)Nc3ccc(SC(F)F)cc3)c2)=C(\C)O)cc1`, -4.13% (inactive). Under `COc1ccc(C)cc1NC(=S)N1CCOCC1` stands 1.61% (inactive); under `CCc1ccc(C(=O)C(C)OC(=O)CN2C(=O)NC3(CCCC3)C2=O)cc1` (centres undefined), -24.9% (inactive); under `CCCCn1nc(C(=O)OCC(=O)Nc2sccc2C(N)=O)c2ccccc2c1=O`, -33% (inactive). Under `CC1CN(C(=O)c2ccccc2NS(=O)(=O)c2cccc([N+](=O)[O-])c2)CC(C)O1` (centres undefined) stands -7.72% (inactive). For the molecule `COc1ccc(CCC(=O)c2ccc(OC)cc2)cc1`, the inhibition was 1.15% (inactive). For the molecule `Cc1cccc(NC(=O)C2CCCN2S(=O)(=O)c2ccc(F)cc2)c1C` (centres undefined), the inhibition is 10.9% (inactive).

Consider `CCCCOc1ccc(NC(=O)CSCC(=O)OCC)cc1`, for which the inhibition was 0.02% (inactive).

Turning to `Cn1cc(S(=O)(=O)Nc2ccc(Cl)cc2Cl)c(=O)n(C)c1=O`, the inhibition is 1.79% (inactive). Under `CC(=O)Cn1cnc2c(cnn2-c2ccccc2)c1=O` stands -18.4% (inactive); under `CC[n+]1cc(C)ccc1/C=C/c1ccc(N(C)C)cc1`, 81.8% (active). As for `CC(=O)NCc1ccc(S(=O)(=O)NC2CCN(Cc3ccccc3)CC2)cc1`, the figure is -8.88% (inactive); as for `Cn1c(=O)c2c(nc(NCCNC(=O)c3ccco3)n2Cc2ccccc2F)n(C)c1=O`, -26.1% (inactive). As for `Cc1ccc(COc2ccc(C(=O)NN)cc2)cc1`, the figure is -19.9% (inactive); as for `O=C(O)C1CC(=O)N(Cc2cccnc2)C1` (centres undefined), -11.1% (inactive); as for `O=C(O)CCCCCCCCc1cn(CN2C(=O)c3ccccc3C2=O)nn1`, -12.6% (inactive). For `c1ccc2c(c1)CSc1sccc1C2=C1CCNCC1`, the inhibition was 28.4% (inactive). Under `Cc1ccc(S(=O)(=O)c2nc(-c3cccs3)oc2NCc2cccnc2)cc1` stands 3.04% (inactive); under `Cc1ccc(S(=O)(=O)N(C)C)cc1NC(=O)c1ccc(-n2cncn2)c([N+](=O)[O-])c1`, 5.99% (inactive). Consider `CN(C)C(=O)COC(=O)c1cccc(S(=O)(=O)N2CC3(C)CC2CC(C)(C)C3)c1` (centres undefined), for which the inhibition was 0.32% (inactive). As for `Cc1c(NC(=O)CSc2cccc3cccnc23)c(=O)n(-c2ccccc2)n1C`, the inhibition was 8.55% (inactive). On to `Cc1ccc(O)c(NC(=S)NC(=O)COc2ccc(Br)cc2)c1`, for which the inhibition was -1.7% (inactive). As for `CC(=O)NCC(=O)N(C)C(C(=O)Nc1ccc2c(c1)OCCO2)c1ccccc1` (centres undefined), the figure is -14.5% (inactive).

In the case of `COc1ccc2c(c1)c(=Cc1ccc(N(C)C)cc1)c1cc(-c3ccccc3)[n+](C)n12`, the inhibition was 71.7% (active). `Cc1ccc(O)c(NC(=O)COc2cc(C)ccc2C)c1`: the inhibition is 63.9% (active). For `O=C(Nc1ccccc1C(=O)NCC1CCCO1)c1ccccc1F` (centres undefined), the inhibition was -6.12% (inactive). As for `COCCN(C(=O)COC(=O)Cc1cccc(OC)c1)c1c(N)n(Cc2ccccc2)c(=O)[nH]c1=O`, the figure is -12.3% (inactive); as for `COc1ccc(Cn2c(-c3ccc(Cl)cc3)c[n+]3ccccc23)cc1`, 66.8% (active); as for `Cc1ccc(-n2c(SCC(=O)N/N=C/C=C/c3ccccc3[N+](=O)[O-])nc3ccccc3c2=O)cc1`, 14.2% (inactive). `COC[C@@H]1NS(=O)(=O)c2ccc(Br)cc2O[C@H]1c1ccccc1`: the inhibition was 15.6% (inactive). As for `COc1ccc(/C=N/N=C2/C(=O)Nc3ccccc32)cc1O`, the inhibition is 58.7% (active).

For the molecule `O=C(C(c1ccccc1)c1ccccc1)N1CCN(CC(O)COc2ccccc2)CC1` (centres undefined), the inhibition was 3.62% (inactive). Under `CCOC(=O)CNC(=O)CSc1nnc(-c2cccc(OC)c2)n1CC` stands 7.3% (inactive). Under `COc1ccc(C(=O)N2CCCC(C(=O)c3ccccc3OC)C2)cc1OC` (centres undefined) stands -11.7% (inactive); under `CCOc1ccc(S(=O)(=O)NCc2ccc3c(c2)OCO3)cc1C`, -7.28% (inactive). As for `COc1ccc(OC)c(CN2C(=O)CCC2(C)C(=O)NC2CCCCCC2)c1` (centres undefined), the figure is 23.4% (inactive); as for `C/C(=N\NC(=O)Cc1ccc(Cl)cc1)c1ccccn1`, 88% (active).

Turning to `COc1ccc(Nc2ncnc3ccc(Br)cc23)c(OC)c1`, the inhibition is 26.3% (inactive).

In the case of `CC(C)Oc1ccc(CN2CCC(n3nccc3NC(=O)c3cccnc3)CC2)cc1`, the inhibition is 61.3% (active). Under `CC(C)c1ccc(C2C(C#N)=C(N)Oc3c2oc(CO)cc3=O)cc1` (centres undefined) stands -0.24% (inactive); under `c1ccc(C(c2ccccc2)N2CCN(Cc3nnnn3C3CCCCC3)CC2)cc1`, -7.75% (inactive); under `Cc1ccc(C)c(NS(=O)(=O)c2c(C)[nH]c(C)c2C(=O)N2CCCCC2)c1`, -12.2% (inactive). Under `c1ccc(-n2nnnc2NC2CCCCCC2)cc1` stands 8.53% (inactive); under `N#CC(C#N)=CN=c1ccn(Cc2ccc(Cl)cc2Cl)cc1`, 57.1% (active). As for `CN1C(CC(=O)Nc2ccc(Br)cc2)c2ccccc2CC1(C)C` (centres undefined), the figure is 75.8% (active); as for `CCCn1c2ccccc2c2cnn(CC(=O)NCCCN3CCCCC3CC)c(=O)c21` (centres undefined), 12.7% (inactive).

`CSc1ncccc1C(=O)NCc1ccccc1Cl`: the inhibition was -8.35% (inactive).

In the case of `CC1CCCN(C(=O)CN2C(=O)c3ccccc3S2(=O)=O)C1` (centres undefined), the inhibition is 6.76% (inactive). Take `C=CCn1cc(C(=O)NCc2ccc(Cl)cc2)c(=O)c2cc(S(=O)(=O)N(CC)CC)ccc21`: the inhibition is 9.9% (inactive). Turning to `CCN(CC(=O)Nc1cc(Cl)ccc1C)C(=O)CSCc1ccccc1`, the inhibition was -4.34% (inactive). Under `COc1cccc2cc(C(=O)N(C)C)c(=O)oc12` stands -0.51% (inactive). In the case of `CC(=O)OCCC(C)C`, the inhibition is 57.4% (active). Take `CCc1c(C)nc2cc(C)[nH]n2c1=O`: the inhibition was 75% (active). Under `COc1ccc(N2C(=O)/C(=C\c3ccco3)N=C2SCC(N)=O)cc1Cl` stands 5.71% (inactive). Consider `O=C1/C(=C/c2ccc(F)cc2)SC(=S)N1CCCC(=O)N1CCCCC1CCO` (centres undefined), for which the inhibition is -14.7% (inactive). Under `C=CCn1c(C)cc(C2=NNC(=NCC)SC2)c1C` stands 93% (active); under `O=C(Nc1nc2ccc([N+](=O)[O-])cc2s1)c1ccc(S(=O)(=O)N2CCCc3ccccc32)cc1`, 77.6% (active); under `N#Cc1c(-c2ccccc2)nc(SCc2cccc(C(F)(F)F)c2)[nH]c1=O`, 2.78% (inactive). Consider `COc1ccccc1CNC(=O)C1CCN(S(C)(=O)=O)CC1`, for which the inhibition was -3.13% (inactive). Under `CCOC(=O)C(CO)NC(=O)C1(NC(C)=O)CCCC1` (centres undefined) stands -2.14% (inactive); under `COc1cccc(-n2cc3c(c2-c2ccccc2)c(=O)n(C)c(=O)n3C)c1`, 1.34% (inactive); under `O=C(COc1ccc(Cl)cc1Cl)NCCCNC(=O)c1cnccn1`, -2.79% (inactive). As for `COc1cccc2cc(C(N)=O)/c(=N\NC(=O)c3ccccc3)oc12`, the figure is 61.3% (active); as for `Cc1ccc(-c2c[n+](CC(=O)Nc3ccccc3)c3n2CCC3)cc1`, -11.4% (inactive). As to `CC(C)c1ccc(/C=C/C(=O)NCCCN2CCOCC2)cc1`, the inhibition was -8.47% (inactive).

Regarding `COC(=O)C1CC2=C(CC(C)(C)CC2=O)N(c2ccccc2)C1=O` (centres undefined), the inhibition was 4.81% (inactive).

As for `CCCn1cc(S(=O)(=O)c2ccc(C)cc2)c(=O)c2cc(OCC)ccc21`, the inhibition was 32.4% (inactive).

On to `O=C(N/N=C/c1ccccn1)C12CC3CC(CC(C3)C1)C2`, for which the inhibition was -2.98% (inactive). In the case of `O=C(Nc1ccccc1C(=O)NCCCn1ccnc1)c1ccc(Cl)cc1Cl`, the inhibition was 19.3% (inactive). For the molecule `CCc1nc2sc3c(Cl)ncnc3c2c2c1CCCC2`, the inhibition is -1.03% (inactive).

Take `COc1ccc2cc(C3=CC(=O)C[C@H](c4ccc5c(c4)OCO5)C3)ccc2c1`: the inhibition is -5.21% (inactive).

For `CCCCn1nc(C(=O)Nc2cccc(C(=O)NC3CC3)c2)c2ccccc2c1=O`, the inhibition is -0.59% (inactive). Take `CCOc1ccccc1N1CN(Cc2ccccc2)CNC1=S`: the inhibition is -9.38% (inactive). As to `Cc1nn(C)c(C)c1S(=O)(=O)N1CCC(CO)(Cc2ccc(Cl)cc2)CC1`, the inhibition is 8.21% (inactive). Under `CCOC(=O)C1(CCOC)CCN(Cc2cc3ccccc3s2)CC1` stands -4.84% (inactive); under `Cn1nccc1C(=O)NC1CCCc2c1cnn2-c1ccc(F)cc1F` (centres undefined), 73% (active); under `NC(=O)c1ccc(N2CCCC2)nc1`, 1.14% (inactive).

Turning to `N=c1c2c3c(sc2nc2n1CCCCC2)CCCC3`, the inhibition is -5.48% (inactive). As for `CC(CN1CCC(n2nccc2NC(=O)C2CCCC2)CC1)c1ccccc1` (centres undefined), the figure is 8.83% (inactive); as for `CC(C)(C)c1cc(C(=O)NN)n(Cc2ccc(Cl)cc2Cl)n1`, -3.86% (inactive). Under `O=C(OCC(=O)N1CCc2ccccc21)C1CCCN1S(=O)(=O)c1ccc(Cl)cc1` (centres undefined) stands -11.8% (inactive); under `CCC(C)Cn1c(O)cc2nn(-c3nc4ccccc4s3)c(=O)c-2c1C` (centres undefined), 83.4% (active); under `CO/N=C/c1cn(-c2ccc(Cl)cc2)nn1`, -5.6% (inactive). `COc1ccc(C(=O)NCC(=O)N/N=C/c2ccc([N+](=O)[O-])o2)cc1OC`: the inhibition was -0.07% (inactive). Under `CCc1ccc(-n2c(SCc3cc(=O)n4cc(Br)ccc4n3)nc3[nH]ncc3c2=O)cc1` stands 5.99% (inactive). As to `Cn1c(=O)n(C)c2cc(CNc3ccc(N4CCOCC4)c(C(=O)O)c3)ccc21`, the inhibition is 5.36% (inactive). As for `COc1cc(Cl)c(C)cc1NC(=O)CSc1nnc(CN2CCCC2)o1`, the figure is 1.49% (inactive). Under `COCCn1c(CN2CCC(Cc3ccccc3)CC2)nc2c1c(=O)n(C)c(=O)n2C` stands 66.7% (active). As for `COc1ccc(OC)c(/C=N/NC(=O)CSc2nnc(C)n2-c2ccccc2)c1`, the figure is -2.67% (inactive); as for `O=S(=O)(Nc1cc(S(=O)(=O)N2CCOCC2)ccc1N1CCCC1)c1cccs1`, 5.7% (inactive).

Source of the values: PubChem BioAssay AID588413 (Sanford-Burnham Center for Chemical Genomics, 2011).
